ClpP mod: qHTS Assay for Activators of ClpP | ATP-dependent Clp protease proteolytic subunit (Bacillus subtilis (strain 168)), P80244 | purified B. subtilis ClpP, FRET peptide cleavage, 20 min | Potency, µM (highest dose often 57.5 µM), for the others: at the top dose activity change, negative = active | 340,000 compounds, 1.9% hits; active = well fitted falling curve with a large enough effect; inconclusive = small, poorly fitted or top-dose-only effect; inactive = no such curve, though single readings can be large or run the other way; also: potency is read from the fitted curve at half-maximal effect; the source files actives as falling curves though it sought activators and does not explain the sign; nearly all actives have a fitted effect of over 65% in size
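FRET quenching reversal measured ClpP activation: 10 microg/mL B. subtilis ClpP at pH 8 with the FRET-FV decapeptide, read at 430 nm after 320 nm excitation. The 20-min minus 0-min signal was scaled between DMSO/no-enzyme wells and ADEP (5.8 microM final).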
hERG WT inh: blocks the wildtype human KCNH2 potassium channel | activity change, % at 1.84 µM | Q12809 | 340,000 compounds, 0.37% hits | U2OS, BacMam KCNH2, thallium flux FluxOr; stronger effect = lower value | AID 720551;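 active = maximum activity change below -70%; inconclusive = maximum activity change between -70% and -50%; inactive = maximum activity change above -50%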; also: % is scaled to controls: 0 for no effect and ±100 for the full control effect
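U2OS cells were transduced with wild-type KCNH2 virus (2.03 x 10^8 / mL) for 4 h at room temperature, then cultured overnight at 37 C. Thallium flux was read with FluxOr dye. Rate constants were normalized to DMSO controls.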
KCNH2 3.1 block: blocks the human KCNH2 3.1 channel isoform; 340,000 compounds, 0.95% hits; U2OS KCNH2 3.1, thallium flux FluxOr; stronger effect = lower value; activity change, % (tested at about 1.8 µM); AID 720553;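 active = maximum activity change below -70%; inconclusive = maximum activity change from -70% to -50%; inactive = maximum activity change above -50%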;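 also: thallium influx rate constant from kinetic fluorescence after stimulation buffer; % is scaled to controls: 0 for no effect and ±100 for the full control effect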
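FluxOr-based Tl+ influx in U2OS cells transduced with KCNH2 3.1 virus; rate constants normalized to DMSO controls.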
Chronic BCR inh: inhibitors of chronic active B-cell receptor signaling. ABC-DLBCL IkBa-CBG/CBR reporter, luminescence ratio, 4 h. Potency, µM (top dose mostly 46.1 µM), for the others: top-dose activity change, negative = inhibition, hits mostly inhibitors. 340,000 compounds, 0.05% hits; active = well fitted inhibition curve with a large enough effect in the signal ratio, with a control signal flat, not every such curve was filed as active; inconclusive = small, poorly fitted or top-dose-only effect, or effect the other way, or a change in a side signal; the % refers to the signal ratio;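 also: potency is read from the fitted curve at half-maximal effect; plate controls were basal doxycycline-induced cells for no effect and cells given 10 µM MG132 for full effect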
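Concentration-response series (up to 46 uM) were applied to TMD8 dual-reporter cells for 4 h at 37C with doxycycline. Green/red ratio, after filter-overlap correction, defined %Activity; red signal alone was normalised to basal cells and zero luminescence.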
LDHA block: LDHA (human) enzyme inhibition; purified LDHA, NADH/diaphorase-resazurin fluorescence; stronger effect = lower value; activity change, % (values are at about 110 or 230 µM); 480,000 compounds, 0.15% hits; in the data active = activity change below about -30%; inconclusive = mostly about -25% to -30%;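 also: plate controls were DMSO wells for no effect and wells without enzyme for full effect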
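Human LDH5 (2 nM) was incubated with 0.06 mM NADH and 0.2 mM pyruvate for 5 min at room temperature in Tris pH 7.4. Remaining NADH was coupled through diaphorase/resazurin, and resorufin fluorescence was read at 0 and 20 min.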
ALOX12 inh: blocks human arachidonate 12S-lipoxygenase; AID 1671190; 580,000 compounds, 1.1% hits; P18054; Potency, µM (titrated, usually from 108 µM), inactives show at the highest dose activity change, negative = inhibition, usual class: inhibitors; purified 12hLO, xylenol orange hydroperoxide absorbance; active = well fitted inhibition curve with a large enough effect; inconclusive = small, poorly fitted or top-dose-only effect, or another doubt; inactive = no such curve, though single readings can be large or run the other way; also: potency is read from the fitted curve at half-maximal effect; % is scaled to controls: 0 for no effect and ±100 for the full control effect
Target sequence (P18054 whole entry, looked up): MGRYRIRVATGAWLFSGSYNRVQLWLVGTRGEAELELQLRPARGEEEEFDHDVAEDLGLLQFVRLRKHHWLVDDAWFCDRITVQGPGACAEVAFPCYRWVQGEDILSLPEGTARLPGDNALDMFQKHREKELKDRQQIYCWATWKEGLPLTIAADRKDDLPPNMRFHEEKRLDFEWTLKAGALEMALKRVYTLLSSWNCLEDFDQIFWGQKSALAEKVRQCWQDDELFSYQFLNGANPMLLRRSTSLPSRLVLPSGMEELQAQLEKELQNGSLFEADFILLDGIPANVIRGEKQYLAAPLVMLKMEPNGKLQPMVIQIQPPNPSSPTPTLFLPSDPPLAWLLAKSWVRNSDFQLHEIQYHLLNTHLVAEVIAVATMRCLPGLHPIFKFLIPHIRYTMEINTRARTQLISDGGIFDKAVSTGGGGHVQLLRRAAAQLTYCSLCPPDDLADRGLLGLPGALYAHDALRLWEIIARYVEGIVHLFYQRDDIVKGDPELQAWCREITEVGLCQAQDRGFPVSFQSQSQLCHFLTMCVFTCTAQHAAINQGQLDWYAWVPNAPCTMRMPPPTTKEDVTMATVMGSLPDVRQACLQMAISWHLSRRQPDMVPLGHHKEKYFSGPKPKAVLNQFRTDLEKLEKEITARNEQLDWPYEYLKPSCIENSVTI
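Purified human 12hLO (150 nM final) in 25 mM Hepes, 0.01% Triton X-100, pH 7.0 was preincubated 15 min at room temperature with compound. Then 40 uM arachidonic acid was added, 30 min. Hydroperoxide was read by Fe-XO absorbance ratio 573/405 nm.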
Numbers without * were called inactive; [ ] = dose if it differs, or a comment. This is a sample that favours compounds with a hit; in the whole collection about 3% have one here.

CN1CCN(c2nc3ccccc3nc2C(C#N)S(=O)(=O)c2ccccc2)CC1 (centres undefined) was read as ClpP mod 1%, hERG WT inh 15, KCNH2 3.1 block -20, Chronic BCR inh -1%, LDHA block 0 and ALOX12 inh 44%.
`COC(=O)c1ccc(NC(=O)Cn2nc(-n3nc(C)cc3C)ccc2=O)cc1` gave LDHA block -4 and ALOX12 inh -20%.
`CCc1ccccc1NC(=O)Cn1c(N2CCN(c3ccccc3)CC2)nc(C)cc1=O` gave ALOX12 inh 20%.
For CCc1nc2c(c(-c3ccc(OC)cc3)n1)CCN(C(=O)c1ccccn1)CC2 the results were ALOX12 inh 3%[6.33 µM].
O=C(NCc1cnn(-c2ccccc2)c1)C1CCN(S(=O)(=O)c2cccc(C(F)(F)F)c2)CC1 was read as LDHA block 10 and ALOX12 inh inconclusive.
Screening Cc1n[nH]c(C)c1CCC(=O)N1CCC(C2CCN(S(C)(=O)=O)CC2)C1 (centres undefined) returned ALOX12 inh 38%.
`NC[C@H]1O[C@@H](CO)[C@@H](O)[C@H]1N1CCN(c2ncccn2)CC1` gave ALOX12 inh 20µM*.
CC(C)CNC(=O)N1CCCCCCN(C)C(=O)[C@@H]2CCC[C@@H]21 was read as ALOX12 inh 3%.
Screening O=c1cc(-c2ccccc2)oc2c1ccc1ccccc12 returned ALOX12 inh 0%.
`CSc1nc(Sc2ccccc2Cl)c2ccccc2n1` gave ClpP mod 32µM*, hERG WT inh 20, KCNH2 3.1 block 11, Chronic BCR inh inconclusive, LDHA block -4 and ALOX12 inh 0%.
Screening CC1(C)C=C(c2ccc(C=O)s2)CC(C)(C)N1C=O returned ClpP mod 22µM*, hERG WT inh 6, KCNH2 3.1 block 17, Chronic BCR inh inconclusive, LDHA block -5 and ALOX12 inh 15%.
For O=C1CC(C(=O)Nc2ccccc2C(F)(F)F)n2nc(SCc3ccccc3)nc2N1 (centres undefined) the results were LDHA block 11 and ALOX12 inh inconclusive.
COc1cc(NC(=O)c2nccnc2C(=O)O)cc(OC)c1 was read as ClpP mod 0%, hERG WT inh -19, KCNH2 3.1 block -5, Chronic BCR inh 0%, LDHA block 6 and ALOX12 inh 4.5µM*.
For Cc1noc(C)c1S(=O)(=O)Nc1c(C)n(C)n(-c2ccccc2)c1=O the results were ClpP mod -3%, hERG WT inh -79*, KCNH2 3.1 block -26, LDHA block -2 and ALOX12 inh 0%.
`O=C(c1ccco1)N1CCN(c2ccc([N+](=O)[O-])cc2Cl)CC1` gave ClpP mod -1%, hERG WT inh 24, KCNH2 3.1 block -6, Chronic BCR inh -10%, LDHA block -15 and ALOX12 inh -7%.
Screening COc1ccc(N2CCN(c3ccc(NC(=O)C4CCCCC4)cc3C#N)CC2)cc1 returned ClpP mod 28µM*, hERG WT inh -4, KCNH2 3.1 block -8, Chronic BCR inh 19%, LDHA block -4 and ALOX12 inh 148%.
For Cc1nn(C)c(C)c1CCCN(C)C(=O)C1N(C(C)C)C(=O)C12CCCCC2 (centres undefined) the results were ALOX12 inh 27%.
Screening CC(C)n1nc(C(=O)Nc2cccc(S(=O)(=O)N3CCCCCC3)c2)c2ccccc2c1=O returned LDHA block 5 and ALOX12 inh 2%.
Cc1ncc(S(C)(=O)=O)c(NCc2nnc3ccccn23)n1 was read as ALOX12 inh 1%.
Cc1ccc2sc(N(CCCN(C)C)C(=O)c3ccc(S(=O)(=O)N(C)Cc4ccccc4)cc3)nc2c1C was read as ClpP mod -10%, hERG WT inh -4, KCNH2 3.1 block -24, Chronic BCR inh inconclusive, LDHA block 1 and ALOX12 inh 28µM*.
`COc1ccc(OC)c(-c2csc(NC(=O)C3=COCCO3)n2)c1` gave ClpP mod 32µM*, hERG WT inh 8, KCNH2 3.1 block -1, Chronic BCR inh -19%, LDHA block -1 and ALOX12 inh -29%.
Screening Cc1ccc(-c2ccccc2NC(=O)CCl)o1 returned ClpP mod -3%, hERG WT inh 0, KCNH2 3.1 block -3, Chronic BCR inh inconclusive, LDHA block -3 and ALOX12 inh inconclusive.
Screening COc1ccc(CNC(=O)c2ccc(NC(=O)N3CCSc4ncccc43)cc2)cc1 returned ClpP mod inconclusive, LDHA block 1 and ALOX12 inh -22%.
CC(=O)Nc1nonc1-c1nc2ccccc2n1Cc1ccccc1Br was read as ClpP mod 25µM*, LDHA block 4 and ALOX12 inh -7%.
Screening COc1ccc(-c2nc(-c3cccs3)c(-c3cccs3)[nH]2)cc1O returned ClpP mod 25µM*, hERG WT inh -12, KCNH2 3.1 block -4, Chronic BCR inh inconclusive, LDHA block 1 and ALOX12 inh -21%.
`CC(C)(C)c1ccc(C(=O)NC(=S)NNC(=O)COc2ccccc2)cc1` gave ClpP mod -1%, hERG WT inh -19, KCNH2 3.1 block -30, Chronic BCR inh -2%, LDHA block 0 and ALOX12 inh 32µM*.
Screening CCOC(=O)c1ccc(NC(=S)NCCc2ccccc2F)cc1 returned hERG WT inh -5, KCNH2 3.1 block -6, Chronic BCR inh inconclusive, LDHA block 1 and ALOX12 inh 40µM*.
Screening CCOc1ccc(C(=O)N/N=C/c2ccc(-c3ccc(S(=O)(=O)Nc4ncccn4)cc3)o2)cc1 returned ClpP mod 28µM*, hERG WT inh -9, KCNH2 3.1 block 0, Chronic BCR inh inconclusive, LDHA block -8 and ALOX12 inh 6%.
Screening Cc1ccc(S(=O)(=O)C(C#N)c2nc3ccccc3nc2N2CCN(C)CC2)cc1C (centres undefined) returned ClpP mod -14%, hERG WT inh 0, KCNH2 3.1 block -5, Chronic BCR inh -8%, LDHA block 0 and ALOX12 inh inconclusive.
For C=CCN=c1scc(-c2ccco2)n1/N=C/c1ccc(O)c(O)c1O the results were hERG WT inh -3, KCNH2 3.1 block 2, Chronic BCR inh -1%, LDHA block 34 and ALOX12 inh 18µM*.
`Cc1c(C(=O)N2CCN(c3ccc([N+](=O)[O-])cc3)CC2)oc2ccccc12` gave ClpP mod 1%, hERG WT inh -18, KCNH2 3.1 block -73*, Chronic BCR inh 0%, LDHA block 2 and ALOX12 inh -14%.

Bioassay records deposited in PubChem BioAssay by National Center for Advancing Translational Sciences (NCATS).
